Out of some 5,500 compounds screened, about 2,000 (36%) were called active. Roughly 18% stayed inconclusive and do not appear here. No stated cut-off is given here; in the data, active means normalized growth mostly below about 0.91 (no sharp cut-off); inconclusive means no clear call, values can overlap the other calls; inactive means mostly above about 0.92. Some of the results follow.
Assay: chemical genetic growth profiling, strain panel (AID 1159580);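 further: tested at 20 µM; growth read once vehicle control cultures reached saturation at 30 °C; 1 = growth at the plate median or of vehicle wells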
Settings: growth OD

Measured: normalized growth

COc1ccc(C(=O)c2ccccc2)c(O)c1
inactive: S. cerevisiae deletion strains, locus YLR058C, strain SHM2, stronger effect = lower value 0.945 | S. cerevisiae deletion strains, locus YLR268W, strain sec22, stronger effect = lower value 0.917 | S. cerevisiae deletion strains, locus YLR357W, strain rsc2, stronger effect = lower value 0.857 | S. cerevisiae deletion strains, locus YLR371W, strain rom2, stronger effect = lower value 0.918 | S. cerevisiae deletion strains, locus YML016C, strain PPZ1, stronger effect = lower value 0.932 | S. cerevisiae deletion strains, locus YMR307W, strain GAS1, stronger effect = lower value 0.62 | S. cerevisiae deletion strains, locus YNL067W, strain RPL9B, stronger effect = lower value 0.889 | S. cerevisiae deletion strains, locus YNL128W, strain TEP1, stronger effect = lower value 0.934 | S. cerevisiae deletion strains, locus YNL153C, strain GIM3, stronger effect = lower value 0.937 | S. cerevisiae deletion strains, locus YNL183C, strain NPR1, stronger effect = lower value 0.851 | S. cerevisiae deletion strains, locus YNL250W, strain rad50, stronger effect = lower value 0.915 | S. cerevisiae deletion strains, locus YNL322C, strain KRE1, stronger effect = lower value 0.93 | S. cerevisiae deletion strains, locus YNR052C, strain pop2, stronger effect = lower value 0.923 | S. cerevisiae deletion strains, locus YOL012C, strain htz1 1.24 | S. cerevisiae deletion strains, locus YOR061W, strain CKA2, stronger effect = lower value 0.936 | S. cerevisiae deletion strains, locus YOR069W, strain VPS5, stronger effect = lower value 0.959 | S. cerevisiae deletion strains, locus YOR231W, strain MKK1, stronger effect = lower value 0.878 | S. cerevisiae deletion strains, locus YPL055C, strain LGE1, stronger effect = lower value 0.773 | S. cerevisiae deletion strains, locus YPL241C, strain CIN2, stronger effect = lower value 0.94 | S. cerevisiae strains, strain wild type, stronger effect = lower value 0.911
active: S. cerevisiae deletion strains, locus YJR075W, strain HOC1, stronger effect = lower value 0.848 | S. cerevisiae deletion strains, locus YKL009W, strain mrt4, stronger effect = lower value 0.835 | S. cerevisiae deletion strains, locus YKL068W, stronger effect = lower value 0.91 | S. cerevisiae deletion strains, locus YKL085W, strain MDH1 (second series), stronger effect = lower value 0.895 | S. cerevisiae deletion strains, locus YKL085W, strain MDH1, stronger effect = lower value 0.895 | S. cerevisiae deletion strains, locus YKL160W, strain elf1, stronger effect = lower value 0.764 | S. cerevisiae deletion strains, locus YKL190W, strain CNB1, stronger effect = lower value 0.913 | S. cerevisiae deletion strains, locus YKR001C, strain vps1, stronger effect = lower value 0.553 | S. cerevisiae deletion strains, locus YKR026C, strain gcn3, stronger effect = lower value 0.804 | S. cerevisiae deletion strains, locus YKR091W, strain srl3, stronger effect = lower value 0.874 | S. cerevisiae deletion strains, locus YLL001W, strain dnm1, stronger effect = lower value 0.734 | S. cerevisiae deletion strains, locus YLL026W, stronger effect = lower value 0.841 | S. cerevisiae deletion strains, locus YLL041C, strain sdh2, stronger effect = lower value 0.861 | S. cerevisiae deletion strains, locus YLR027C, strain aat2, stronger effect = lower value 0.807 | S. cerevisiae deletion strains, locus YLR039C, strain RIC1, stronger effect = lower value 0.441 | S. cerevisiae deletion strains, locus YLR102C, strain apc9, stronger effect = lower value 0.906 | S. cerevisiae deletion strains, locus YLR113W, strain HOG1, stronger effect = lower value 0.836 | S. cerevisiae deletion strains, locus YLR221C, strain rsa3, stronger effect = lower value 0.74 | S. cerevisiae deletion strains, locus YLR258W, strain gsy2, stronger effect = lower value 0.815 | S. cerevisiae deletion strains, locus YLR262C, strain YPT6 (second series), stronger effect = lower value 0.408 | S. cerevisiae deletion strains, locus YLR262C, strain YPT6, stronger effect = lower value 0.526 | S. cerevisiae deletion strains, locus YLR320W, strain mms22, stronger effect = lower value 0.542 | S. cerevisiae deletion strains, locus YLR330W, strain CHS5, stronger effect = lower value 0.916 | S. cerevisiae deletion strains, locus YLR342W, strain FKS1 (second series), stronger effect = lower value 0.763 | S. cerevisiae deletion strains, locus YLR342W, strain FKS1, stronger effect = lower value 0.815 | S. cerevisiae deletion strains, locus YLR370C, strain arc18, stronger effect = lower value 0.77 | S. cerevisiae deletion strains, locus YLR384C, strain iki3, stronger effect = lower value 0.843 | S. cerevisiae deletion strains, locus YLR418C, strain cdc73, stronger effect = lower value 0.625 | S. cerevisiae deletion strains, locus YML032C, strain rad52, stronger effect = lower value 0.871 | S. cerevisiae deletion strains, locus YML120C, strain ndi1, stronger effect = lower value 0.762 | S. cerevisiae deletion strains, locus YML124C, strain tub3, stronger effect = lower value 0.899 | S. cerevisiae deletion strains, locus YMR058W, strain fet3, stronger effect = lower value 0.732 | S. cerevisiae deletion strains, locus YMR078C, strain ctf18, stronger effect = lower value 0.876 | S. cerevisiae deletion strains, locus YMR125W, strain sto1, stronger effect = lower value 0.825 | S. cerevisiae deletion strains, locus YMR129W, stronger effect = lower value 0.856 | S. cerevisiae deletion strains, locus YMR205C, strain PFK2, stronger effect = lower value 0.567 | S. cerevisiae deletion strains, locus YMR223W, strain ubp8, stronger effect = lower value 0.774 | S. cerevisiae deletion strains, locus YMR231W, strain pep5, stronger effect = lower value 0.877 | S. cerevisiae deletion strains, locus YMR263W, strain SAP30, stronger effect = lower value 0.878 | S. cerevisiae deletion strains, locus YNL071W, strain lat1, stronger effect = lower value 0.538 | S. cerevisiae deletion strains, locus YNL209W, strain ssb2, stronger effect = lower value 0.906 | S. cerevisiae deletion strains, locus YNL233W, strain BNI4, stronger effect = lower value 0.833 | S. cerevisiae deletion strains, locus YNL248C, strain rpa49, stronger effect = lower value 0.639 | S. cerevisiae deletion strains, locus YNL271C, strain bni1, stronger effect = lower value 0.882 | S. cerevisiae deletion strains, locus YNL298W, strain CLA4, stronger effect = lower value 0.859 | S. cerevisiae deletion strains, locus YNL307C, strain MCK1, stronger effect = lower value 0.538 | S. cerevisiae deletion strains, locus YNL322C, strain KRE1 (second series), stronger effect = lower value 0.862 | S. cerevisiae deletion strains, locus YNR049C, strain mso1, stronger effect = lower value 0.838 | S. cerevisiae deletion strains, locus YOL006C, strain TOP1, stronger effect = lower value 0.474 | S. cerevisiae deletion strains, locus YOL147C, strain pex11, stronger effect = lower value 0.846 | S. cerevisiae deletion strains, locus YOR001W, strain rrp6, stronger effect = lower value 0.712 | S. cerevisiae deletion strains, locus YOR070C, strain gyp1, stronger effect = lower value 0.857 | S. cerevisiae deletion strains, locus YOR080W, strain dia2, stronger effect = lower value 0.867 | S. cerevisiae deletion strains, locus YOR083W, strain WHI5, stronger effect = lower value 0.73 | S. cerevisiae deletion strains, locus YOR106W, strain vam3, stronger effect = lower value 0.682 | S. cerevisiae deletion strains, locus YOR136W, strain idh2, stronger effect = lower value 0.912 | S. cerevisiae deletion strains, locus YOR144C, strain elg1, stronger effect = lower value 0.897 | S. cerevisiae deletion strains, locus YOR184W, strain ser1, stronger effect = lower value 0.476 | S. cerevisiae deletion strains, locus YOR265W, strain rbl2, stronger effect = lower value 0.845 | S. cerevisiae deletion strains, locus YOR270C, strain vph1, stronger effect = lower value 0.419 | S. cerevisiae deletion strains, locus YOR290C, strain snf2, stronger effect = lower value 0.784 | S. cerevisiae deletion strains, locus YOR316C, strain cot1, stronger effect = lower value 0.903 | S. cerevisiae deletion strains, locus YPL051W, strain arl3, stronger effect = lower value 0.647 | S. cerevisiae deletion strains, locus YPL078C, strain atp4, stronger effect = lower value 0.599 | S. cerevisiae deletion strains, locus YPL106C, strain sse1, stronger effect = lower value 0.845 | S. cerevisiae deletion strains, locus YPL240C, strain hsp82, stronger effect = lower value 0.858 | S. cerevisiae deletion strains, locus YPL256C, strain CLN2, stronger effect = lower value 0.818 | S. cerevisiae deletion strains, locus YPR119W, strain clb2, stronger effect = lower value 0.888 | S. cerevisiae deletion strains, locus YPR141C, strain kar3, stronger effect = lower value 0.892 | S. cerevisiae deletion strains, locus YPR163C, strain tif3, stronger effect = lower value 0.844 | S. cerevisiae deletion strains, locus YPR167C, strain met16, stronger effect = lower value 0.898 | S. cerevisiae deletion strains, strain wtn01, stronger effect = lower value 0.872
